Results: PubChem BioAssay (NCATS)
Results filed as inconclusive are left out. The source made the active and inactive calls. The call rests on the fitted dose curve; in most records, active means well fitted inhibition curve with a large enough effect; inconclusive means small, poorly fitted or top-dose-only effect; inactive means flat fitted curve, though single readings scatter.

Key:
Experiment in all cases: qHTS profiling for inhibitors of Plasmodium falciparum proliferation (AID 504749); further: nearly all actives have a fitted effect of over 60% in size
Details in all cases: P. falciparum in erythrocytes, SYBR Green DNA, 72 h; series mostly up to 28.7 µM
CP238 = system: CP238
Outline: (§1)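 P. falciparum-infected erythrocytes (0.3% parasitemia, 2.5% hematocrit) incubated with compound 72 h at 37 C, 5% CO2. Parasite DNA detected by SYBR Green after lysis, overnight at room temperature; normalised to 0.29 uM artemisinin and DMSO.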

CP247 = system: CP247
Outline: as §1

CP250 = system: CP250
Outline: as §1

CP252 = system: CP252
Outline: as §1

CP256 = system: CP256
Outline: as §1

CP260 = system: CP260
Outline: as §1

CP262 = system: CP262
Outline: as §1

CP265 = system: CP265
Outline: as §1

CP266 = system: CP266
Outline: as §1

CP268 = system: CP268
Outline: as §1

CP269 = system: CP269
Outline: as §1

CP286 = system: CP286
Outline: as §1

CP291 = system: CP291
Outline: as §1

CP297 = system: CP297
Outline: as §1

CP305 = system: CP305
Outline: as §1

CP315 = system: CP315
Outline: as §1

CP325 = system: CP325
Outline: as §1

CP329 = system: CP329
Outline: as §1

CP335 = system: CP335
Outline: as §1

DFO2036 = system: DFO2036
Outline: as §1

Measured: Potency

c1ccc2c(c1)sc1ccccc12
inactive: all assays above

CN1C(=O)NC(=O)C(C)(C2=CCCCC2)C1=O (stereo not drawn)
inactive: all assays above

COP(=S)(OC)Oc1ccc(SC)c(C)c1
not listed: CP291
inactive: all other assays above

NC(=O)CS(=O)C(c1ccccc1)c1ccccc1 (stereo not drawn)
inactive: all assays above

O=c1oc2ccccc2c(O)c1Cc1c(O)c2ccccc2oc1=O
inactive: all assays above

C[C@](O)(CS(=O)(=O)c1ccc(F)cc1)C(=O)Nc1ccc(C#N)c(C(F)(F)F)c1
inactive: all assays above

CNC(C)(C)Cc1ccccc1
inactive: all assays above

NCCc1ccc(O)cc1
inactive: all assays above

Nc1ccc([As](=O)(O)O)cc1
inactive: all assays above

Clc1ccc2c(c1)C(c1ccccc1)=NCc1nncn1-2
inactive: all assays above

Cc1ncsc1CCCl
not listed: CP291
inactive: all other assays above

COc1c2c(cc3c1OCO3)CCN(C)C2
inactive: all assays above

Clc1ccc(C(c2ccc(Cl)cc2)C(Cl)(Cl)Cl)cc1
not listed: CP297
inactive: all other assays above

Clc1cccc(SC2CCNCC2)n1
not listed: CP291
inactive: all other assays above

CCC1(c2ccccc2)C(=O)N(COC)C(=O)N(COC)C1=O
inactive: all assays above

O=C1OC(c2ccc(O)c(S(=O)(=O)O)c2)(c2ccc(O)c(S(=O)(=O)O)c2)c2c(Br)c(Br)c(Br)c(Br)c21
inactive: all assays above

Nc1nc(N)nc(NC2CC2)n1
inactive: all assays above

O=C1Nc2ccc(Cl)cc2C(c2ccccc2)=NC1O (stereo not drawn)
inactive: all assays above

CC(C)=CC1C(C(=O)OCN2C(=O)C3=C(CCCC3)C2=O)C1(C)C (stereo not drawn)
inactive: all assays above

CN1C(=O)CC(=O)N(c2ccccc2)c2cc(Cl)ccc21
inactive: all assays above

COP(=S)(OC)Oc1ccc(S(=O)(=O)N(C)C)cc1
inactive: all assays above

CN1C(=O)CCS(=O)(=O)C1c1ccc(Cl)cc1 (stereo not drawn)
inactive: all assays above

C[C@]12CCC(=O)C=C1CC[C@@H]1[C@@H]2CC[C@]2(C)C(=O)CC[C@@H]12
inactive: all assays above

O=c1[nH]oc2c1CCNC2
inactive: all assays above

CC(C)NC(C)C
not listed: CP315 | CP335
inactive: all other assays above

CN1C(=O)COc2c(C(=O)NC3CN4CCC3CC4)cc(Cl)cc21 (stereo not drawn)
inactive: all assays above

Oc1ccc(Cl)cc1
not listed: CP335
inactive: all other assays above
